Laboratory results as given in PubChem BioAssay (NCI).
About 83,000 compounds went through this panel and 20% of them were active in at least one assay; those are over-represented in the sample as a whole.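 Treatment: one concentration, 48 hours, 96-well format. Scoring: percent growth, with anything below 10 considered active.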 Activity calls are given as the source filed them.

system: SNB-75 CNS; test: NCI-60 one-dose screen, 48 h (100 = growth as untreated, 0 = no growth, -100 = all killed); conditions: 10 µM unless noted

Structure (SMILES)	growth
O=[N+]([O-])c1ccc(NC(=S)NNC(=S)Nc2ccc(F)cc2)cc1	103% (inactive)
O=C(COc1ccc(/C=C2\C(=O)Nc3ccc(F)cc32)cc1)Nc1ccccc1	94.7% (inactive)
O=C1[C@@H]2Cc3c([nH]c4ccccc34)[C@H](c3ccc(Br)cc3)N2C(=O)CN1C1CCN(Cc2c(Cl)cccc2Cl)CC1	66.3% (inactive)
C/C(=N\NC(=O)/C=C/CC(=O)O)c1nnn(-c2ccc([N+](=O)[O-])cc2)c1C	97.6% (inactive)
CS(=O)(=O)c1nccc(-c2c(-c3cccc(OCc4ccc(Cl)c(C(F)(F)F)c4)c3)nc3sccn23)n1	108% (inactive)
CCOC(=O)Nc1ccc2c(ccn2C(=O)c2cccc(F)c2)c1	13.2% (inactive)
COC(=O)c1cccc(NC2=CC(=O)C(C)=C(C)C2=O)c1	93.4% (inactive)
CCCCc1nc2c(N)nc3ccccc3c2n1Cc1ccc(OC)cc1	66.2% (inactive)
COC(=O)CCSC1=C(C)C(=O)c2ccccc2C1=O	89.6% (inactive)
O=S(=O)(NCCCNc1nccc(-c2[nH]c(-c3ccccc3)nc2-c2ccc(F)c(O)c2)n1)c1cccc(F)c1	69.3% (inactive)
C/C(=C(\c1ccc(O)cc1)c1ccc(OCCN2CCCCCC2)cc1)c1ccc(Cl)cc1	-77.9% (active)
Fc1cccc(Cl)c1/C=N/Nc1nc(N/N=C/c2c(F)cccc2Cl)nc(N2CCCCC2)n1	37.5% (inactive)
COc1cc2cc(Oc3ccc(NC(=O)Nc4ccc(F)c(C(F)(F)F)c4)cc3)c(C)nc2cc1OCCN(C)C	98.8% (inactive)
COC(=O)c1cccc(NC2=C(Cl)C(=O)C(C)=C(C)C2=O)c1	60.7% (inactive)
O=C1C(SCc2ccccc2)=C(Cl)CN1c1ccc(Cl)cc1	103% (inactive)
Cc1ccc2c(n1)C(=O)C(Cl)=C(Nc1cccc(C(F)(F)F)c1)C2=O	109% (inactive)
Cc1cc(C)cc(NC2=C(Cl)C(=O)c3nc(C)ccc3C2=O)c1	96.4% (inactive)
COc1ccc2[nH]cc(/C=N/Nc3ccnc4cc(Cl)ccc34)c2c1	-94.1% (active)
COc1ccccc1N1CCN(C2=C(Cl)C(=O)c3ncccc3C2=O)CC1	86% (inactive)
C#CCN(C)CCCOc1ccc(NC(=O)CCCCCCCCC(=O)NO)cc1Cl	63.4% (inactive)

Structure (SMILES)	growth
Cn1cc(C2=C(c3coc4cc(Br)ccc34)C(=O)NC2=O)c2ccccc21	10.5% (inactive)
CCc1cc(OC(=O)N2CCN(CCC(C)(COC(C)(C)C)COC(C)(C)C)CC2)ccc1Nc1cc(-c2ccc(-n3cccn3)cc2)[nH]n1	48.7% (inactive)
CS(=O)(=O)c1ccc(/C(=N/N=C(N)N)c2ccc(F)cc2)cc1	94.6% (inactive)
O=C(N/N=C\c1ccc(F)cc1)c1ccc2nc(-c3ccc(Br)cc3)[nH]c2c1	53.7% (inactive)
CNC(=O)Nc1ccc(Nc2cc(-c3ccc(-n4cccn4)cc3)[nH]n2)c(C)c1	123% (inactive)
COc1ccc(C(C)=C(c2ccc(OCCN(C)C)cc2)c2ccc(OCCN(C)C)cc2)cc1	3.78% (active)
CN1CCN(c2ccc(C(=O)/C=C/c3cc(F)cc(C(F)(F)F)c3)cc2)CC1	59.9% (inactive)
O=C1c2ccccc2C23C(=C(c4cncnc4)c4ccccc42)CCCN13 (stereo not given)	85.3% (inactive)
NC(=O)c1c(NC(=O)c2ccc(C(F)(F)F)cc2)sc2c1CCC(=O)C2	-7.54% (active)
Cc1ccc2c(n1)C(=O)C(Cl)=C(Nc1cccc(C)c1C)C2=O	61.2% (inactive)
CCCCCCNC(=O)Oc1ccc(/C(=C(/C)c2ccc(OC)cc2)c2ccc(OCCN3CCCCCC3)cc2)cc1	76.8% (inactive)
NS(=O)(=O)c1ccc(Nc2nc(N/N=C/C=C/c3ccccc3)nc(Nc3ccccc3)n2)cc1	43% (inactive)
CC/C(=C(/c1ccc(Cl)cc1)c1ccc(OCCN)cc1)c1ccccc1	110% (inactive)
COC(=O)c1ccc(NC2=C(Cl)C(=O)C(C)=C(C)C2=O)cc1	64.5% (inactive)
COc1ccc(NC(=O)CCCCCCNC(=O)C(O)(O)C(F)(F)F)cc1	60.2% (inactive)
COc1cc2c3c(cc4c5c(ccc4c3c1OC)OCO5)N(CCN(C)C)C2=O	-75.5% (active)
O=S(=O)(Oc1ccc(-c2cn3ccoc3n2)cc1)C1CCCCC1	124% (inactive)
COc1ccc(-c2nc(C#N)c(N3CCC(S(=O)(=O)N4CCOCC4)CC3)o2)cc1	103% (inactive)
O=c1c2cc(-c3ccc(F)cc3F)ccc2n(Nc2ccccc2)c(=O)n1-c1cccc(C(F)(F)F)c1	-8.2% (active)
COc1ccc(OC)c(CCn2cncc2-c2c[nH]c3ccc(Cl)cc23)c1	21.4% (inactive)

system: SNB-19 CNS; test: as above; conditions: 10 µM unless noted

Structure (SMILES)	growth
O=[N+]([O-])c1ccc(NC(=S)NNC(=S)Nc2ccc(F)cc2)cc1	94.4% (inactive)
O=C(COc1ccc(/C=C2\C(=O)Nc3ccc(F)cc32)cc1)Nc1ccccc1	93.3% (inactive)
O=C1[C@@H]2Cc3c([nH]c4ccccc34)[C@H](c3ccc(Br)cc3)N2C(=O)CN1C1CCN(Cc2c(Cl)cccc2Cl)CC1	92.2% (inactive)
C/C(=N\NC(=O)/C=C/CC(=O)O)c1nnn(-c2ccc([N+](=O)[O-])cc2)c1C	98.3% (inactive)
CS(=O)(=O)c1nccc(-c2c(-c3cccc(OCc4ccc(Cl)c(C(F)(F)F)c4)c3)nc3sccn23)n1	58.6% (inactive)
CCOC(=O)Nc1ccc2c(ccn2C(=O)c2cccc(F)c2)c1	27.8% (inactive)
COC(=O)c1cccc(NC2=CC(=O)C(C)=C(C)C2=O)c1	96.2% (inactive)
CCCCc1nc2c(N)nc3ccccc3c2n1Cc1ccc(OC)cc1	76% (inactive)
COC(=O)CCSC1=C(C)C(=O)c2ccccc2C1=O	96.5% (inactive)
O=S(=O)(NCCCNc1nccc(-c2[nH]c(-c3ccccc3)nc2-c2ccc(F)c(O)c2)n1)c1cccc(F)c1	110% (inactive)
C/C(=C(\c1ccc(O)cc1)c1ccc(OCCN2CCCCCC2)cc1)c1ccc(Cl)cc1	-20.6% (active)
Fc1cccc(Cl)c1/C=N/Nc1nc(N/N=C/c2c(F)cccc2Cl)nc(N2CCCCC2)n1	25.8% (inactive)
COc1cc2cc(Oc3ccc(NC(=O)Nc4ccc(F)c(C(F)(F)F)c4)cc3)c(C)nc2cc1OCCN(C)C	99.8% (inactive)
COC(=O)c1cccc(NC2=C(Cl)C(=O)C(C)=C(C)C2=O)c1	87% (inactive)
O=C1C(SCc2ccccc2)=C(Cl)CN1c1ccc(Cl)cc1	96.9% (inactive)
Cc1ccc2c(n1)C(=O)C(Cl)=C(Nc1cccc(C(F)(F)F)c1)C2=O	101% (inactive)
Cc1cc(C)cc(NC2=C(Cl)C(=O)c3nc(C)ccc3C2=O)c1	75.9% (inactive)
COc1ccc2[nH]cc(/C=N/Nc3ccnc4cc(Cl)ccc34)c2c1	-100% (active)
COc1ccccc1N1CCN(C2=C(Cl)C(=O)c3ncccc3C2=O)CC1	88.8% (inactive)
C#CCN(C)CCCOc1ccc(NC(=O)CCCCCCCCC(=O)NO)cc1Cl	77.3% (inactive)

Structure (SMILES)	growth
Cn1cc(C2=C(c3coc4cc(Br)ccc34)C(=O)NC2=O)c2ccccc21	90.7% (inactive)
CCc1cc(OC(=O)N2CCN(CCC(C)(COC(C)(C)C)COC(C)(C)C)CC2)ccc1Nc1cc(-c2ccc(-n3cccn3)cc2)[nH]n1	86.2% (inactive)
CS(=O)(=O)c1ccc(/C(=N/N=C(N)N)c2ccc(F)cc2)cc1	63% (inactive)
O=C(N/N=C\c1ccc(F)cc1)c1ccc2nc(-c3ccc(Br)cc3)[nH]c2c1	23.2% (inactive)
CNC(=O)Nc1ccc(Nc2cc(-c3ccc(-n4cccn4)cc3)[nH]n2)c(C)c1	97.6% (inactive)
COc1ccc(C(C)=C(c2ccc(OCCN(C)C)cc2)c2ccc(OCCN(C)C)cc2)cc1	12.6% (inactive)
CN1CCN(c2ccc(C(=O)/C=C/c3cc(F)cc(C(F)(F)F)c3)cc2)CC1	81.7% (inactive)
O=C1c2ccccc2C23C(=C(c4cncnc4)c4ccccc42)CCCN13 (stereo not given)	93.4% (inactive)
NC(=O)c1c(NC(=O)c2ccc(C(F)(F)F)cc2)sc2c1CCC(=O)C2	16.3% (inactive)
Cc1ccc2c(n1)C(=O)C(Cl)=C(Nc1cccc(C)c1C)C2=O	13.3% (inactive)
CCCCCCNC(=O)Oc1ccc(/C(=C(/C)c2ccc(OC)cc2)c2ccc(OCCN3CCCCCC3)cc2)cc1	39.2% (inactive)
NS(=O)(=O)c1ccc(Nc2nc(N/N=C/C=C/c3ccccc3)nc(Nc3ccccc3)n2)cc1	48.4% (inactive)
CC/C(=C(/c1ccc(Cl)cc1)c1ccc(OCCN)cc1)c1ccccc1	99.8% (inactive)
COC(=O)c1ccc(NC2=C(Cl)C(=O)C(C)=C(C)C2=O)cc1	53.5% (inactive)
COc1ccc(NC(=O)CCCCCCNC(=O)C(O)(O)C(F)(F)F)cc1	66.8% (inactive)
COc1cc2c3c(cc4c5c(ccc4c3c1OC)OCO5)N(CCN(C)C)C2=O	1.56% (active)
O=S(=O)(Oc1ccc(-c2cn3ccoc3n2)cc1)C1CCCCC1	97.1% (inactive)
COc1ccc(-c2nc(C#N)c(N3CCC(S(=O)(=O)N4CCOCC4)CC3)o2)cc1	96.9% (inactive)
O=c1c2cc(-c3ccc(F)cc3F)ccc2n(Nc2ccccc2)c(=O)n1-c1cccc(C(F)(F)F)c1	11.5% (inactive)
COc1ccc(OC)c(CCn2cncc2-c2c[nH]c3ccc(Cl)cc23)c1	60.4% (inactive)
